Test results published in PubChem BioAssay (NCATS).
Values joined by “and” are separate entries in the source; they are usually repeats but may differ in a detail not shown here. Equal entries are not always repeated. Inconclusive results are not listed. Where a structure was tested more than once in an assay, its records may differ in their call. Active and inactive are the calls of the source. Unless noted, the call rests on the fitted dose curve; in most records, active means well fitted curve in either direction with a large enough effect (not every such curve was filed as active); inconclusive means small, poorly fitted or top-dose-only effect, or another doubt; inactive means flat fitted curve, though single readings scatter. Residues, ends and D or L forms follow the SMILES beside them. *: point of attachment. Cbz = O=C(OCc1ccccc1)*

What was measured:
[1] = AP1 Signaling Pathway (AID 357); settings: ME-180 AP-1-bla reporter, EGF-induced, beta-lactamase ratio, 5 h; at 38 µM (top of the series) unless noted;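 further: ME-180 reporter cells stimulated with EGF at its EC50 level; on the % scale 0 is the no-effect control and ±100 the full control effect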
Summary of the method: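 First, ME-180 AP-1-bla cells were cultured overnight at 37 °C in low-serum Opti-MEM. Next, titrated compounds with EC50 EGF were incubated 5 hours. Finally, CCF4 was added for 2.5 hours and the 460/530 nm ratio recorded.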

[2] = target: Cytochrome P450 1A2 (Homo sapiens) (UniProt P05177); assay: p450-cyp1a2 (AID 410; calls by dose curve; further: potency means the concentration at half of the fitted maximal effect;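 on activity change, negative = inhibition: -100% = full effect of reference inhibitor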)
Summary of the method: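 Luminescent demethylation readout: Luciferin-ME (100uM, equal to Km) turned over by 20nM CYP1A2 for 60 min at room temperature after NADPH regeneration addition, following 10 min compound preincubation. Normalization used 57 uM furafylline as full inhibition.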

[3] = NFAT Signaling Pathway (AID 444); settings: Jurkat NFAT-bla M1, carbachol, beta-lactamase ratio, 5 h; at 38 µM (top of the series) unless noted;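 further: carbachol stimulus at about its EC50 of 1 µM final; on the % scale 0 is the no-effect control and ±100 the full control effect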
Summary of the method: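 Read-out: CCF4 FRET ratio (460 nm/530 nm) after 1 h RT dye loading, used for %activity and AC50 from titration series. Cells: Jurkat NFAT-β-lactamase/M1 line, treated with compound plus 1 uM carbachol for 5 h, 37 °C.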

[4] = target: Glucocorticoid receptor (Homo sapiens) (UniProt P04150); assay: GR-GFP Redistribution (AID 450;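 active means compounds whose dose series gives a full or clear partial fitted curve of increased nuclear translocation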; further: potency means the concentration at half of the fitted maximal effect); settings: U2OS GR-GFP nuclear translocation, laser cytometry, 2 h
[5] = target: Glucocorticoid receptor (Homo sapiens) (UniProt P04150); assay: GR-EFC Redistribution (AID 451; calls by dose curve; further: potency means the concentration at half of the fitted maximal effect); settings: CHO-K1 GR-EFC translocation, beta-gal luminescence, 2 h
Summary of the method: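 Translocation of GR-ED fusion to nuclear EA restores b-gal, read by luminescence after 1 h room-temperature detection. Engineered CHO-K1 biosensor cells, 1,000/well, exposed 2 h at 37 C to titrations up to 46 uM final.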

[6] = Stat Signaling Pathway (AID 446); settings: ME-180 (cervical carcinoma) SIE beta-lactamase reporter, IL-6 stimulated, 5 h;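 further: ME-180 cervical cancer cells given 40 pM IL-6 alongside compound; SIE-controlled beta-lactamase reporter measured as 460/530 nm FRET emission ratio; on the % scale 0 is the no-effect control and ±100 the full control effect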
Summary of the method: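 Normalization used AC90 stimulation (300 pM IL-6) and AC90 inhibition (125 nM pan-JAK inhibitor at 40 pM IL-6). The underlying signal is SIE-driven beta-lactamase in ME-180 cells after 5 h IL-6 exposure with compound.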

[7] = target: Mitogen-activated protein kinase 10 (Mus musculus) (UniProt Q61831); assay: JNK3 AlphaScreen Assay (AID 530);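 further: kinase came from lysate of stimulated human HepG2 cells; signal reports phosphorylation of biotinylated GST-cJun 1-79 at Ser73 with 10 µM ATP; on the % scale 0 is the no-effect control and ±100 the full control effect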
Summary of the method: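 qHTS titrations with 15 min compound pre-incubation before adding ATP (10 uM final). Read-out: AlphaScreen of Ser73-phosphorylated biotin-GST-cJun using HepG2 lysate JNK3 activated by IL-1β and TNFα.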

[8] = at 38 µM (top of the series) unless noted

Chain of Cytochrome P450 1A2 (Homo sapiens) (P05177 whole entry, looked up): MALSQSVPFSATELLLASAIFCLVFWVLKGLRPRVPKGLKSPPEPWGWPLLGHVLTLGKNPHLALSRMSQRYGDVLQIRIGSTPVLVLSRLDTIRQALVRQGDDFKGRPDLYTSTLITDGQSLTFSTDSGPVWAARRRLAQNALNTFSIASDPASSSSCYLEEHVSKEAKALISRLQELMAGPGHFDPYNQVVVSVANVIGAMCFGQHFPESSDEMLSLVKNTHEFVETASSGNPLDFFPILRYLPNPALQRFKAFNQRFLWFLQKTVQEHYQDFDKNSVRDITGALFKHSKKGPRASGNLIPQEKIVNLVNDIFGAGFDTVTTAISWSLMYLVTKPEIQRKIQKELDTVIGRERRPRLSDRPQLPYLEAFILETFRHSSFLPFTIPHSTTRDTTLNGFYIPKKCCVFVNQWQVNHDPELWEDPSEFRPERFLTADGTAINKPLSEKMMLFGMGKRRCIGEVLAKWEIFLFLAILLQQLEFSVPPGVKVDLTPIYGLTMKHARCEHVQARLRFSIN
Chain of Glucocorticoid receptor (Homo sapiens) (P04150 whole entry, looked up, the tested form may be a part): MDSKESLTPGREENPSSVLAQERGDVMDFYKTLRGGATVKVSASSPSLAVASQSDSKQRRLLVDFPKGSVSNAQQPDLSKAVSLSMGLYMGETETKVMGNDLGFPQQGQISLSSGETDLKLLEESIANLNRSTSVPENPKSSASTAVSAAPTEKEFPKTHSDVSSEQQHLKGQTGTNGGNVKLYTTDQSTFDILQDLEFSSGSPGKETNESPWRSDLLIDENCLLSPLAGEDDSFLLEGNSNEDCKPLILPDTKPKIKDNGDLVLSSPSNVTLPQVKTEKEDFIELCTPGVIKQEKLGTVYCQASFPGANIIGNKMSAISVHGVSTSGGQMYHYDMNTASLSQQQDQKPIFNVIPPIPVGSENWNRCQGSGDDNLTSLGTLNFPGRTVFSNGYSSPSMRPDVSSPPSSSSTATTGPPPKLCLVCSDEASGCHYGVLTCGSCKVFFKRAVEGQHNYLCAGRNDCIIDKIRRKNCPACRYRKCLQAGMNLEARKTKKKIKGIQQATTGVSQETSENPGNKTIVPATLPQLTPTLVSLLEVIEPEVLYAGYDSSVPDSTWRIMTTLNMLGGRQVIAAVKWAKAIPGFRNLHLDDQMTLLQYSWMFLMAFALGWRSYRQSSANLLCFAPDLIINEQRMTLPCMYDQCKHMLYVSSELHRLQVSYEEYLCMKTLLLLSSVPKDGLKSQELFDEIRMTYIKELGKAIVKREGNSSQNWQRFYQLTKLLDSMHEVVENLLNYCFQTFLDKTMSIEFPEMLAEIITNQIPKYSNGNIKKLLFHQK

SMILES	activity change, negative = inhibition [1]	Potency [2]	activity change, negative = inhibition [3]	Potency [4]	Potency [5]	activity, negative = inhibition [6, 8]	outcome [7]	activity, negative = inhibition ([6]; at 17.2 µM (top of the series))	activity, negative = inhibition ([6]; at 38 µM (top of the series))
O=C(O)C1=CCNCC1	-4.73% (inactive)	inactive	-0.658% (inactive)	> 46 µM (inactive)	> 46 µM (inactive)				
CCCOC(=O)c1c(-c2ccccc2)nc(CC)c(C(=O)SCC)c1CCC	2.66% (inactive)	10 µM (active)		> 46 µM (inactive)	> 46 µM (inactive)	-19.4% (inactive)			
C[C@](Cc1ccc(O)c(O)c1)(NN)C(=O)O	-13.3% (inactive)	31.6 µM (active)	8.6% (inactive)	> 46 µM (inactive)	> 46 µM (inactive)		inactive		
CCCCCCCCCCCCCCC[C@H](O)[C@H](N)CO	5.73% (inactive)	inactive	0.212% (inactive)	> 46 µM (inactive)	> 46 µM (inactive)		inactive		
O=C(c1ccc2c(c1)OCCO2)N1CCCCC1	1.86% (inactive)	15.8 µM (active)	5.58% (inactive)	> 46 µM (inactive)	> 46 µM (inactive)		inactive		
O=c1[nH]c(=O)c2nc3ccccc3nc2[nH]1	-6.22% (inactive)	12.6 µM (active)	0.27% (inactive)	> 46 µM (inactive)	> 46 µM (inactive)		inactive		
NC(=Nc1ccccc1)NC(=O)c1nc(Cl)c(N)nc1N	-5.68% (inactive)	12.6 µM (active)	21.6% (inactive)	> 46 µM (inactive)	> 46 µM (inactive)		inactive		
Cc1nc(N=Nc2cc(S(=O)(=O)O)c3cc([N+](=O)[O-])cc(S(=O)(=O)O)c3c2)c(COP(=O)(O)O)c(C=O)c1O	-0.539% (inactive)	39.8 µM (active)	2.42% (inactive)	> 46 µM (inactive)	> 46 µM (inactive)				
Nc1ccc(N2C(=O)c3ccccc3C2=O)c(Cl)c1	-5.66% (inactive)	inactive	7.18% (inactive)	> 46 µM (inactive)	> 46 µM (inactive)		inactive		
Cc1nc2c(OCc3ccccc3)cccn2c1CC#N	-13% (inactive)	2 µM (active) and 398 nM (active)	4.14% (inactive)	> 46 µM (inactive)	> 46 µM (inactive)		inactive		
O=c1cc(-c2ccccc2)[nH]c2nc(Cl)ccc12	-2.89% (inactive)	0.398 µM (active)		> 46 µM (inactive)	> 46 µM (inactive)	-25.2% (inactive)	inactive		
c1ccc2nc(C3=NCCN3)ccc2c1	-2.57% (inactive)	5.01 µM (active) and 794 nM (active)		> 46 µM (inactive)	> 46 µM (inactive)	0.247% (inactive)	inactive		
COc1cc(CC(=O)O)ccc1O	8.32% (inactive)	inactive	6.22% (inactive)	> 46 µM (inactive)	> 46 µM (inactive)				
N#Cc1cc2nc(O)c(O)nc2cc1[N+](=O)[O-]	-1.83% (inactive)	inactive and 39.8 µM (active)	10.2% (inactive)	> 46 µM (inactive)	> 46 µM (inactive)		inactive		
COc1ccc(NC(=O)c2ccc(-c3ccc(-c4noc(C)n4)cc3C)cc2)cc1N1CCN(C)CC1	-2.61% (inactive)	inactive		> 46 µM (inactive)	> 46 µM (inactive)	-18.9% (inactive)			
COc1ccccc1N1CCN(CCCCNC(=O)c2ccc3ccccc3c2)CC1	1.71% (inactive)	20 µM (active) and inactive		> 46 µM (inactive) and > 20.6 µM (inactive)	> 46 µM (inactive) and > 20.6 µM (inactive)			5.11% (inactive)	-1.2% (inactive)
Nc1ccc2c3c(cccc13)C(=O)NC2=O	-5.58% (inactive)	1 µM (active)		> 46 µM (inactive)	> 46 µM (inactive)	-25.5% (inactive)	inactive		
OC1(c2ccc(Cl)cc2)CCN(Cc2c[nH]c3ccccc23)CC1	6.53% (inactive)	15.8 µM (active) and 31.6 µM (active)	8.51% (inactive)	> 46 µM (inactive)	> 46 µM (inactive)				
O=C(O)C1=CCCNC1	-0.308% (inactive)	inactive	3.92% (inactive)	> 46 µM (inactive)	> 46 µM (inactive)				
CC(C)[C@H](NC(=O)OCc1ccccc1)C(=O)N[C@H](C=O)Cc1ccccc1 (Cbz-Val-Phe-aldehyde)	-8.71% (inactive)	inactive	-9.23% (inactive)	> 46 µM (inactive)	> 46 µM (inactive)				
N#CC(C#N)=C(N)/C(C#N)=C/c1ccc(O)cc1	-3.7% (inactive)	3.98 µM (active)	3.6% (inactive)	> 46 µM (inactive)	> 46 µM (inactive)				
CN1CCN(c2nc3cc(C(F)(F)F)ccc3n3cccc23)CC1	-17.4% (inactive)	200 nM (active) and 39.8 nM (active)	28.4% (inactive)	> 46 µM (inactive)	> 46 µM (inactive)				
CCN(CC)CCCCCCCCOC(=O)c1cc(OC)c(OC)c(OC)c1	20.2% (inactive)	inactive	-83.6% (active)	> 46 µM (inactive)	> 46 µM (inactive)		inactive		

SMILES	activity change, negative = inhibition [1]	Potency [2]	activity change, negative = inhibition [3]	Potency [4]	Potency [5]	activity, negative = inhibition [6, 8]	outcome [7]	activity, negative = inhibition ([6]; at 17.2 µM (top of the series))	activity, negative = inhibition ([6]; at 38 µM (top of the series))
O=[N+]([O-])c1cccc2c(Br)[nH]nc12	1.06% (inactive)	794 nM (active) and 126 nM (active)	-9.63% (inactive)	> 46 µM (inactive)	> 46 µM (inactive)				
Nc1ncnc2c1c(-c1ccc(Oc3ccccc3)cc1)cn2C1CCCC1	-103% (active)	15.8 µM (active)		> 46 µM (inactive)	> 46 µM (inactive)	-13.6% (inactive)			
O=c1ccc2c(OCCCCc3ccccc3)c3ccoc3cc2o1	-12.4% (inactive)	0.501 µM (active)	-20.3% (inactive)	> 46 µM (inactive)	> 46 µM (inactive)				
NC(N)=NC(N)=Nc1ccccc1	-6.28% (inactive)	inactive and 31.6 µM (active)		> 46 µM (inactive)	> 46 µM (inactive)	-15.1% (inactive)	inactive		
Cn1c(=O)c2[nH]c(C3CCCC3)nc2n(C)c1=O	0.66% (inactive)	12.6 µM (active)	3.19% (inactive)	> 46 µM (inactive)	> 46 µM (inactive)				
[Li+]	3.61% (inactive)	inactive		> 46 µM (inactive)	> 46 µM (inactive)	-7.38% (inactive)	inactive		
CC[N+](CC)(CC)CC(=O)Nc1c(C)cccc1C	6.05% (inactive)	inactive and 31.6 µM (active)		> 46 µM (inactive)	> 46 µM (inactive)	-19.8% (inactive)	inactive		
CC(=O)NCCc1c[nH]c2ccc(O)cc12	-2.23% (inactive)	15.8 µM (active)	7.32% (inactive)	> 46 µM (inactive)	> 46 µM (inactive)		inactive		
NOCC(=O)O	12.3% (inactive)	inactive	-5.75% (inactive)	> 46 µM (inactive)	> 46 µM (inactive)				
COCc1nc2c([nH]1)c(=O)n(C)c(=O)n2CC(C)C	1.03% (inactive)	12.6 µM (active)	9.41% (inactive)	> 46 µM (inactive)	> 46 µM (inactive)				
CN(C)CCC(c1ccc(Br)cc1)c1ccccn1 (stereo not given)	14% [at 17.2 µM] (inactive)		-90.1% [at 17.2 µM] (active)						
C=CCn1c(=O)c2c(nc(-c3ccc(S(=O)(=O)O)cc3)n2C)n(C)c1=O	7.93% (inactive)	inactive		> 46 µM (inactive)	> 46 µM (inactive)				
CCCn1c(=O)c2c(ncn2C)n(CCC)c1=O	2.31% (inactive)	7.94 µM (active)			> 46 µM (inactive)	28.8% (inactive)			
CCCCCCCCCCC/C=C\C(C)(C)/C=C\CCCC(=O)O	-13.8% (inactive)	39.8 µM (active)		> 46 µM (inactive)	> 46 µM (inactive)		inactive		
COc1ccc2c(c1)c(CC(=O)O)c(C)n2Cc1ccc(Cl)cc1	-18.2% (inactive)	31.6 µM (active)		> 46 µM (inactive)	> 46 µM (inactive)				
O=S(=O)(c1cccc2c(Cl)cccc12)N1CCCNCC1	-0.881% (inactive)		3.5% (inactive)	> 46 µM (inactive)	> 46 µM (inactive)	-1.55% (inactive)	inactive		
S=C(S)N1CCCC1	12.8% (inactive)	31.6 µM (active) and 12.6 µM (active)		> 46 µM (inactive)	> 46 µM (inactive)				
CCCn1c(=O)c2[nH]c(-c3ccc(S(=O)(=O)O)cc3)nc2n(CCC)c1=O	7.54% (inactive)		13.8% (inactive)	> 46 µM (inactive)	> 46 µM (inactive)	42.3% (inactive)	inactive		
NC1(C(=O)O)CCCCC1	-0.957% (inactive)		3% (inactive)	> 46 µM (inactive)	> 46 µM (inactive)	9.73% (inactive)			
CCN1C(=O)C=CC1=O	-2.69% (inactive)		4.62% (inactive)	> 46 µM (inactive)	> 46 µM (inactive)	-6.29% (inactive)			
Cc1nc(N=Nc2ccc(C(=O)O)cc2)c(COP(=O)(O)O)c(C=O)c1O	-5.94% (inactive)		7.15% (inactive)	> 46 µM (inactive)	> 46 µM (inactive)	-19.4% (inactive)	inactive		
c1ccc(CN2CCC3(CCCc4ccccc43)CC2)cc1	11.9% (inactive)		-19.1% (inactive)	> 46 µM (inactive)	> 46 µM (inactive)	-10.2% (inactive)	inactive		
CC(=O)N[C@@H](Cc1c[nH]c2ccccc12)C(=O)OCc1cc(C(F)(F)F)cc(C(F)(F)F)c1	10.1% (inactive)		19.5% (inactive)	> 46 µM (inactive)	> 46 µM (inactive)	1.93% (inactive)	inactive		
